Laboratory results taken from publication PMC7819943, “Rice protein-binding microarrays: a tool to detect cis-acting elements near promoter regions in rice”.
Whole data set: some 35,000 sequences, median “fluorescence intensity (a.u.)” near 10,000, cut for the highest 2% near 52,000. Shown is part of a subset that was picked to be rich in the highest values.

target: T1, OsWOX13 (Oryza sativa, UniProt Q5QMM3 1-267); test: protein-binding microarray (RPBM); PBS, 2% BSA, 51.3 ng/ul salmon testes DNA, 50 uM zinc acetate, 200 nM TF, 25 C, 1 h; high values mean tight binding; conditions: protein: recombinant; tags: N-terminal polyhistidine and DsRed monomer fusion (pET32a); label: CyDye5-dUTP incorporated in the synthesized complementary strand; 3' TTTTT single-stranded linker to array surface; dsDNA, one strand shown
T1 sequence: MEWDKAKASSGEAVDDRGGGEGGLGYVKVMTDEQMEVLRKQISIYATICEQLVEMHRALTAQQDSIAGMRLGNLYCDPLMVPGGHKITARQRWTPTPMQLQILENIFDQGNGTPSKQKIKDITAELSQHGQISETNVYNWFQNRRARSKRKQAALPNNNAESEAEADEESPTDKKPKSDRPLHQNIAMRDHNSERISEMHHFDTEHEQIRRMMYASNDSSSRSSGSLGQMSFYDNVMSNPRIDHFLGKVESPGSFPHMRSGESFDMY
Outline: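 Per-feature fluorescence intensity (arbitrary units), read on an Axon 4000B scanner, is the binding signal. Transcription factors carrying an N-terminal polyhistidine tag and DsRed fusion were expressed in E. coli BL21-CodonPlus and purified on Ni–NTA. A custom Agilent array, made double-stranded by primer extension with Cy5-dUTP and blocked with 2% BSA, was incubated with 200 nM protein in PBS, 2% BSA, salmon testes DNA and 50 µM zinc acetate at 25 °C for 1 h and then washed.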

Sequence | binding signal
TGAGTGATGACAGTAAGTAACTGAATCTGCTGAGTTCTGACGGAGTCACCTAGTGCAG | 6590 fluorescence intensity (a.u.)
AAAATAAATTGACAACATTCGTACAATATATATAAATATCCGGAGTCACCTAGTGCAG | 25900 fluorescence intensity (a.u.)
CTCTACAGTAAATCAAACAGTAATCACACTCCAAACAAAACGGAGTCACCTAGTGCAG | 5420 fluorescence intensity (a.u.)
CTGATTTGCAGTTCGTTCGTGCCTCTCACAATCAAACCCCCGGAGTCACCTAGTGCAG | 14300 fluorescence intensity (a.u.)
CATATAAATTGACAACTTCTACTTAAACCTGACATGTGGGCGGAGTCACCTAGTGCAG | 54500 fluorescence intensity (a.u.)
TAGGTGACAGTTTATTTAATGCTATTGACACTATTCTAGCCGGAGTCACCTAGTGCAG | 8640 fluorescence intensity (a.u.)
TCTCTTCCTTGCTGTGGTGGCGGCGGGCGGGAGGGCGGCGCGGAGTCACCTAGTGCAG | 12700 fluorescence intensity (a.u.)
CATATGATTAATTAAAATTTTATCATTTAGAACTTGAAAACGGAGTCACCTAGTGCAG | 34800 fluorescence intensity (a.u.)
CCTAATTTCTAACATTATATTGTTGCTTAGTGTACTAACTCGGAGTCACCTAGTGCAG | 18700 fluorescence intensity (a.u.)
GCATTTGCTAATGATGGATTAATTAGGCTTAATAGATTCGCGGAGTCACCTAGTGCAG | 11800 fluorescence intensity (a.u.)
GAAATGGGCCTAATTGTCGGTCACATACCGAGTAAATGGGCGGAGTCACCTAGTGCAG | 4300 fluorescence intensity (a.u.)
GCTAATACTTAATTAATCACGCGCTAATAGACCGCTCCGTCGGAGTCACCTAGTGCAG | 24500 fluorescence intensity (a.u.)
AAATGATTTGATCTAAATTGATAAGTTACTGAGGAGTGCGCGGAGTCACCTAGTGCAG | 64800 fluorescence intensity (a.u.)
ATTTGATCTGATTTGATTAATTTTGCATGCACGCGAATGGCGGAGTCACCTAGTGCAG | 61700 fluorescence intensity (a.u.)
GGTCCTAATTGACAAATCCACAGAAGTAGTACTCCAGGAGCGGAGTCACCTAGTGCAG | 53000 fluorescence intensity (a.u.)
GGCAAATTGTCAAGGTTAACCGTAAATCTACAGTGCCAATCGGAGTCACCTAGTGCAG | 15500 fluorescence intensity (a.u.)
GAGTAATTTTCTACTGGTTTTAATAGTTGAAATAGCTGTTCGGAGTCACCTAGTGCAG | 3780 fluorescence intensity (a.u.)
AATAATTGAATATATTTTCATAATAAATTTGTCTTGGGTTCGGAGTCACCTAGTGCAG | 44400 fluorescence intensity (a.u.)
TAATATTATATTTAATTTGCATTATTTTAAATATAGTACCCGGAGTCACCTAGTGCAG | 3730 fluorescence intensity (a.u.)
AATTAGTAAATACTTAATTAATCATGAGAAAATGTATTGCCGGAGTCACCTAGTGCAG | 3350 fluorescence intensity (a.u.)
GACGCGTCGGTGCTGATTGACTCGACGGCCGGCAACGTGGCGGAGTCACCTAGTGCAG | 22800 fluorescence intensity (a.u.)
TTTTATTAACTGTAAACGTCACATGTTCTGTCATACGCGTCGGAGTCACCTAGTGCAG | 5270 fluorescence intensity (a.u.)

Sequence | binding signal
ACTATTAATGTGAACTGATATGATACATTTTAGAGCTAGCCGGAGTCACCTAGTGCAG | 6440 fluorescence intensity (a.u.)
CTGATGATTCACCCATGATCGATTGCTCGATCCGTTTAAGCGGAGTCACCTAGTGCAG | 3710 fluorescence intensity (a.u.)
TAAGTTAATAGATATTTAACGTTTATAATAAGATTTGTTTCGGAGTCACCTAGTGCAG | 9590 fluorescence intensity (a.u.)
CTTTGACAGACAGATATCCATTCATACGTGCACAGGCGACCGGAGTCACCTAGTGCAG | 55300 fluorescence intensity (a.u.)
ATTTGAATAATTAGGGAGTCTATGAACAGAAACATAGACCCGGAGTCACCTAGTGCAG | 6000 fluorescence intensity (a.u.)
ATGAATTGTTAATTTTGCAAGCTGAACTTCTCATGTTTGGCGGAGTCACCTAGTGCAG | 11100 fluorescence intensity (a.u.)
ATGTATATTAATTACTAGCCAAATGGTTAGCATGATTACTCGGAGTCACCTAGTGCAG | 10900 fluorescence intensity (a.u.)
CATAATTGCACGATCATTGATTTTGGAACATTCTGAGGCTCGGAGTCACCTAGTGCAG | 57100 fluorescence intensity (a.u.)
GGAAGAATTGATTGATTAAAGATATATATCGAATATCTGCCGGAGTCACCTAGTGCAG | 40400 fluorescence intensity (a.u.)
CTAAAATTACATATGTAATTTAGGCACTTACATATGTAATCGGAGTCACCTAGTGCAG | 19500 fluorescence intensity (a.u.)
GCCTAATTAATCCATGATTAGCCTATGTGATGCTATAGTACGGAGTCACCTAGTGCAG | 52700 fluorescence intensity (a.u.)
TGCCACACAAATTTTGCAAAATTTGTGATATGCCACCTGACGGAGTCACCTAGTGCAG | 6080 fluorescence intensity (a.u.)
TTGACTATAATTGATTTGGATAGTTGGCTATAATAAACCTCGGAGTCACCTAGTGCAG | 54500 fluorescence intensity (a.u.)
TTTGAGTGATTGACAGGAAACAAATCCACCACTATCTGTTCGGAGTCACCTAGTGCAG | 62400 fluorescence intensity (a.u.)
TGGGCGGTTAATTTGACTTCGATGTTCAGTACCTTGTGGGCGGAGTCACCTAGTGCAG | 4180 fluorescence intensity (a.u.)
ACTAATTATAAATCAGAACGATTTATTAACTACTCAATAACGGAGTCACCTAGTGCAG | 24400 fluorescence intensity (a.u.)
GTGCATCACCAATCAAAACAGGAGGTGTTTGGAACTCCGTCGGAGTCACCTAGTGCAG | 3870 fluorescence intensity (a.u.)
ACCGTGATTACGGTAATTGGAAATATAAAAGAGATGGGAGCGGAGTCACCTAGTGCAG | 56800 fluorescence intensity (a.u.)
CACTTAATTTGTTAATTAAATATATTTTCCAAACAAATTTCGGAGTCACCTAGTGCAG | 39100 fluorescence intensity (a.u.)
AATGATTAGAATTTGGTAAAGTAGAGGACAAAGATAAAATCGGAGTCACCTAGTGCAG | 7910 fluorescence intensity (a.u.)
AATTAATTGTCTGATCAGTGATCTTTATTAACTGTCGACGCGGAGTCACCTAGTGCAG | 28400 fluorescence intensity (a.u.)
TTTAGTATATAATAGATAGATAGATAGAAGATTTGTACTACGGAGTCACCTAGTGCAG | 4500 fluorescence intensity (a.u.)
